High-throughput results deposited in PubChem by National Center for Advancing Translational Sciences (NCATS).
Rab9 prom act = Rab9 promoter activation. Potency, µM (top dose mostly 9.22 µM), inactives show at the top dose activation, negative = inhibition, actives largely listed as activators. Huh7 Rab9 promoter-luciferase reporter, luminescence, 24 h. 320,000 tested, 2.8% active; also: % of control where 0% means no effect; nearly all actives have a fitted effect of over 60% in size
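Luminescence read-out: Huh7 cells stably expressing Rab9-luciferase, treated 24 h with compound at 37 °C, then lysed with luciferase reagent for 10 min at ambient before reading.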
SMN2 splice enh = increases expression of the SMN2 splice variant; Potency, µM (top dose mostly 46.1 µM), for the others: top-dose activity change, positive = activation, most hits filed as activators; 210,000 tested, 2.8% active; HEK293 SMN2-luciferase splicing reporter, luminescence, 30-36 h; also: % of control where 0% means no effect; nearly all actives have a fitted effect of over 55% in size
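qHTS luciferase splicing reporter: luminescence rises when SMN2 exon 7 is included in transfected HEK293 cells. Compound exposure lasted 30-36 h at 37C, with 4.5 mM final sodium butyrate as control, followed by a ONE-Glo read.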
ELG1 repair inh = ELG1-dependent DNA repair inhibition. HEK293T ELG1-luciferase reporter, luminescence, 16 h; DNA damage induced by 5-fluorouridine. Potency, µM (doses to about 46.1 µM), for the others: at the top dose activity change, negative = inhibition, most hits filed as inhibitors. AID 504467. 330,000 tested, 2.3% active; also: % is scaled to controls: 0 for no effect and ±100 for the full control effect; nearly all actives have a fitted effect of over 55% in size
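Step one: seed 2,000 cells per well. Step two: pin-transfer compound or DMSO alongside 5-fluorouridine. Step three: incubate 16 hr, 37 °C, 5% CO2. Step four: add ONE-Glo, wait 30 min, read luminescence.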
FLuc modulator = counter-screen for miR-21 project: firefly luciferase inhibitors or activators; P08659; purified FLuc, Km substrates, luminescence inhibition; Potency, µM (titrated, usually from 57.5 µM), for the others: top-dose activity change, negative = inhibition, most hits filed as inhibitors; 360,000 tested, 6.9% active; AID 588342;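 also: plate controls were vehicle for no effect and reference inhibitor for full effect; nearly all actives have a fitted effect of over 55% in size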
Target sequence (P08659 whole entry, looked up): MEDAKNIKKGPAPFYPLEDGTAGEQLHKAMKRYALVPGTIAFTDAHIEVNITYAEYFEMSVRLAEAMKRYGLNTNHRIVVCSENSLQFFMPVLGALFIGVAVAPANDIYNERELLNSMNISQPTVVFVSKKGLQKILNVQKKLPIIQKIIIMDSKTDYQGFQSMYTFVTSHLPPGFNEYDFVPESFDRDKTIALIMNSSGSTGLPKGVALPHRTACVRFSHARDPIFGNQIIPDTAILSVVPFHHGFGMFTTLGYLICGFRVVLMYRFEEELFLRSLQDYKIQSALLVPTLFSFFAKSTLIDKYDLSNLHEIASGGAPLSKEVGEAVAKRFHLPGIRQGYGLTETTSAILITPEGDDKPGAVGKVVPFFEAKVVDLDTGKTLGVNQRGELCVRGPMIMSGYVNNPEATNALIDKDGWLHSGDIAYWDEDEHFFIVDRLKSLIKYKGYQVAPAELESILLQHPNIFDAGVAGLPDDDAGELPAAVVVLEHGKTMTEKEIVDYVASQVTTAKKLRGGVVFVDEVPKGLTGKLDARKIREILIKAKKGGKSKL
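Biochemical qHTS of compounds, final roughly 60 µM downward over six points, against 10 nM purified firefly luciferase using Km concentrations of substrates (10 uM D-luciferin, 10 uM ATP) in Tris acetate pH 7.5 buffer; luminescence output.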
ELG1 genotoxic = induces genotoxicity in HEK293T cells with luciferase-tagged ELG1; 330,000 tested, 1.3% active; HEK293T ELG1-luciferase reporter, luminescence, 16 h; Potency, µM (highest dose often 46 µM), inactives show top-dose activity change, positive = activation, actives largely listed as activators; AID 504466; also: % of control where 0% means no effect; nearly all actives have a fitted effect of over 60% in size
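Screening used a luciferase reporter fused to human ELG1 in HEK293T cells. Luminescence was read on a CCD plate imager after 16 hr exposure and 30 min ONE-Glo incubation.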
NPC1 promoter act = activators of NPC1 promoter | Huh7 NPC1 promoter luciferase reporter, 24 h | Potency, µM (titrated, usually from 9.22 µM), for inactives: at the top dose activation, hits mostly activators | 320,000 tested, 2.4% active | AID 485313; also: % of control where 0% means no effect; nearly all actives have a fitted effect of over 60% in size
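Stable NPC1-promoter luciferase Huh7 line; cpd (DMSO) 24 h, 37 °C, 5% CO2; Amplite luciferase reagent 10 min RT; luminescence readout. qHTS format.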
The depositor's hits bear a star; ? = inconclusive; / = no result given; [ ] = remark or other dose. Shown are actives, neighbours in structure and some others; about 9.4% of the full set was active somewhere. Calls follow the shape of the dose curve; as a rule, active = well fitted curve in the direction sought with a large enough effect; inconclusive = small, poorly fitted or top-dose-only effect, or another doubt; inactive = no such curve, though single readings can be large; an effect the other way counts as inactive or inconclusive. Potency is read from the fitted curve at half-maximal effect.

SMILES	Rab9 prom act	SMN2 splice enh	ELG1 repair inh	FLuc modulator	ELG1 genotoxic	NPC1 promoter act
COc1ccc(NC(=O)Nc2ccc3oc(C)nc3c2)cc1	?	/	?	12µM*	?	30%
O=C1CN(C(=O)COc2ccc(Cl)cc2Cl)C(c2ccc(F)cc2)c2cc(F)ccc2N1 (stereo unspecified)	/	-16%	/	-8%	/	/
CC(=O)N1CCc2cc(Br)cc(S(=O)(=O)N3CCC(C(=O)Nc4ccc(C(C)C)cc4)CC3)c21	/	-29%	/	-4%	/	/
c1cncc(CNc2ncnc3ccc(-c4ccco4)cc23)c1	-1%	/	/	-6%	/	1%
CC1CCN(S(=O)(=O)c2cn(CC(=O)Nc3ccc(F)c(Cl)c3)c(=O)c3ccccc23)CC1	/	-20%	/	5%	/	/
O=C1C2=C(C(=O)c3ccccc31)C1O[C@](CCCCN3C(=O)c4ccccc4C3=O)(Cc3c1ccc1ccccc31)O2	0%[1.84 µM]	/	/	-6%[11.5 µM]	/	-4%[1.84 µM]
COc1ccc(-c2noc(N3CCCC(C(=O)Nc4ccc(C(C)=O)cc4)C3)n2)cc1 (stereo unspecified)	27%	/	18%	11µM*	3%	23%
CCN(CC)S(=O)(=O)c1ccc(N2CCOCC2)c(NC(=S)NC(=O)c2ccco2)c1	-3%	/	16µM*	-18%	-9%	0%
O=C(Nc1nc2ccc(S(=O)(=O)N3CCCC3)cc2s1)c1cccs1	20%	11%	2%	?	1%	-6%
COC(=O)c1c(C)c2c(C)cc3ccccn3c-2c1C(=O)OC	-2%	9%	-12%	0%	-15%	1%
COc1ccc2nc(NC(=O)CCn3cccc3)sc2c1	-8%	-10%	26%	-7%	0%	?
CC(=O)Oc1ccc2oc(/C=C/N(C)C)c([N+](=O)[O-])c2c1	20%	0%	?	15µM*	?	28%
Cc1cc(C(=O)O)ccc1-c1ccc(CO)o1	10%	1%	?	27µM*	15%	3%
O=C1OCCC1Sc1nnc(-c2ccc(O)cc2)o1 (stereo unspecified)	-2%	-6%	3%	?	1%	2%
CCCC1(c2ccccc2)NC(=O)N(CC(=O)c2[nH]c(C)c(C(=O)OCC)c2C)C1=O (stereo unspecified)	-3%	-8%	18µM*	?	3%	0%
Nc1ccc(-c2nc3ccc(N)cc3o2)cc1	?	?	?	1.5µM*	21µM*	?
O=C(N/N=C/c1cccc(O)c1)c1ccccc1O	8%	/	?	1.5µM*	?	1%
COc1cccc2cc(C(=O)Nc3cc(C)cc(C)c3)/c(=N/NS(=O)(=O)c3ccccc3)oc12	-4%	/	0%	1%	?	0%
Cc1ccc(C(=O)NCCc2ccc(Cl)cc2)cc1-n1c(C)nc2cccnc21	/	/	/	4%	/	/
CCN(CC)c1ccc(-c2nn3c(-c4n[nH]c5c4CCC5)nnc3s2)cc1	-13%	4%	1%	21µM*	1%	-9%
COc1ccc(OC)c(CCNC(=O)c2nn(C)c3c2CSc2ccccc2-3)c1	/	/	/	5%	/	/
Cc1ccc(-n2nc3c(=O)n(C(C)C(=O)NCc4ccc(OC(C)C)cc4)nc(C)c3c2C)cc1 (stereo unspecified)	/	/	/	-16%	/	/
Cc1ccc([N+](=O)[O-])c2cccnc12	7%	9%	14%	-1%	0%	-3%
CC(C)Cn1c(N)c(C(=O)COC(=O)c2ccncc2)c(=O)n(C)c1=O	1%	-23%	?	1%	-9%	0%
O=C1C(Cl)=C(NCC2CCCO2)C(=O)N1CCc1ccccc1 (stereo unspecified)	?	13µM*	?	15µM*	?	?
SMILES	Rab9 prom act	SMN2 splice enh	ELG1 repair inh	FLuc modulator	ELG1 genotoxic	NPC1 promoter act
COc1ccc(-c2nc3c(c4c2C[C@H](c2ccccc2)OC4)CN(C(=O)Cc2cccs2)CC3)c(C)c1	/	2%[9.22 µM]	/	/	/	/
C=CCn1c(SCC(=O)c2c(C)[nH]c3ccccc23)nnc1-c1ccncc1	-12%	7%	16%	0%	-3%	-4%
COc1ccc(C(=O)NCc2ccc3c(c2)CCN3C(=O)c2ccncc2)cc1	/	/	/	-18%	/	/
Oc1[nH]c2ccccc2c1C=Nc1ccc2c(c1)OCCO2	1.4µM*	/	?	0.85µM*	?	?
CC(C)(C)C(=O)COc1ccccc1[N+](=O)[O-]	3%	9%	-4%	2%	0%	10%
CCOC(=O)c1ccc(NC(=O)c2cn(-c3ccccc3)nc2-c2ccncc2)cc1	-1%	5%	18µM*	0%	-8%	0%
N[C@@H](CO)C(=O)NNCc1ccc(O)c(O)c1O	/	-6%[20.6 µM]	/	/	/	/
C=CCNC(=S)NNC(=O)c1cc(-c2cccnc2)nc2ccccc12	6%	/	-5%	9.5µM*	3%	0%
CC(=O)N(CC(O)CN(C(C)=O)c1c(I)c(C(=O)NC[C@@H](O)CO)c(I)c(C(=O)NC[C@@H](O)CO)c1I)c1c(I)c(C(=O)NC[C@@H](O)CO)c(I)c(C(=O)NC[C@@H](O)CO)c1I	/	1%[20.6 µM]	/	/	/	/
COC(=O)c1ccc(NC(=O)n2ncc3c(C)cccc32)cc1	/	/	/	-1%	/	/
O=C(Nc1ccc(F)cc1F)C1CCN(S(=O)(=O)c2ccc3[nH]c(=O)ccc3c2)CC1	/	/	/	0%	/	/
CC(C)(C)C(=O)/C=c1\[nH]c(=O)/c(=C\c2ccc(F)cc2)s1	-4%	-16%	?	24µM*	-21%	0%
COc1ccc(C2CC2/C(=N/OC(=O)c2cccs2)c2ccccc2)cc1 (stereo unspecified)	?	?	?	12µM*	?	?
Cc1cccc(C(=O)OCC(=O)c2c(N)n(CC(C)C)c(=O)n(C)c2=O)c1O	-9%	/	?	1%	-16%	0%
